From PubChem BioAssay (NCATS)
Records with an inconclusive call do not appear. Calls of active or inactive are those of the source. The call rests on the fitted dose curve; in most records, active means well fitted curve in the direction sought with a large enough effect; inconclusive means small, poorly fitted or top-dose-only effect, or another doubt; inactive means no such curve, though single readings can be large; an effect the other way counts as inactive or inconclusive.

Columns and labels:
CRL-7250 = normal cell line; assay: Cytotoxic Profiling of Annotated Libraries Using Quantitative High-Throughput Screening (AID 1296008); settings: Five cell lines viability, CellTiter-Glo ATP luminescence, 48-72 h; max response: active compounds read low; further: nearly all actives have a fitted effect of over 60% in size; on max response: on the % scale 0 is the no-effect control and ±100 the full control effect
Procedure, shortened: (§1)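 Compounds were pin-transferred onto cells and incubated 48 or 72 hr at 37 degree Celsius, 95% humidity. CellTiter-Glo was added, plates sat 10 min at room temperature, then ATP-coupled luminescence was imaged as the viability read-out.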

HEK293 = assay: as above; settings: Five cell lines viability, CellTiter-Glo ATP luminescence, 48-72 h; max response: active compounds read low
Procedure, shortened: as §1

HaCat [1] = assay: as above; settings: Five cell lines viability, CellTiter-Glo ATP luminescence, 48-72 h; max response: active compounds read low
Procedure, shortened: as §1

KB-3-1 = assay: as above; settings: Five cell lines viability, CellTiter-Glo ATP luminescence, 48-72 h; max response: active compounds read low
Procedure, shortened: as §1

NIH3T3 [2] = assay: as above; settings: Five cell lines viability, CellTiter-Glo ATP luminescence, 48-72 h; max response: active compounds read low
Procedure, shortened: as §1

HACAT [3] = assay: qHTS assay to identify novel small-molecules to repurpose for Merkel cell carcinoma treatment (AID 1296009); settings: MCC and control cell lines, CellTiter-Glo viability, 72 h; at 44.8 µM (top of the series) unless noted; further: nearly all actives have a fitted effect of over 60% in size
Procedure, shortened: (§2)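 Viability readout: ATP luminescence (CellTiter-Glo) after 72 hr drug exposure at 37 degree celsius. Dose-response format was 8 points for NPC and 11 points for MIPE; data normalized to in-plate controls.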

HEK293T = assay: as above; settings: MCC and control cell lines, CellTiter-Glo viability, 72 h; series mostly up to 44.8 µM
Procedure, shortened: as §2

NIH3T3 [4] = assay: as above; settings: MCC and control cell lines, CellTiter-Glo viability, 72 h; at 44.8 µM (top of the series) unless noted
Procedure, shortened: as §2

C33A = assay: Primary qHTS to identify gynecologic anti-cancer compounds using libraries of approved drugs and bioactive compounds (AID 1345084); settings: Gynecologic cancer cell panel viability, ATPlite luminescence, 48 h; series mostly up to 57.5 µM; further: on the % scale 0 is the no-effect control and ±100 the full control effect; nearly all actives have a fitted effect of over 55% in size
Procedure, shortened: (§3)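 Luminescence from the ATPlite ATP-monitoring reagent indicates viable cell number; lower signal means cytotoxicity. Cells received compound 16 h after seeding and were exposed for 48 h across five concentrations.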

CAOV3 = assay: as above; settings: Gynecologic cancer cell panel viability, ATPlite luminescence, 48 h; series mostly up to 57.5 µM
Procedure, shortened: as §3

CASKI = assay: as above; settings: Gynecologic cancer cell panel viability, ATPlite luminescence, 48 h; series mostly up to 57.5 µM
Procedure, shortened: as §3

Es-2 = assay: as above; settings: Gynecologic cancer cell panel viability, ATPlite luminescence, 48 h; series mostly up to 57.5 µM
Procedure, shortened: as §3

HeLa = assay: as above; settings: Gynecologic cancer cell panel viability, ATPlite luminescence, 48 h; series mostly up to 57.5 µM
Procedure, shortened: as §3

C=C1C(=O)OC2CC(C)=C(C(C)CCCO[C@@H]3O[C@H](CO)[C@@H](O)[C@H](O)[C@H]3O)C(O)C12 (some centres not stated)
inactive: max response (CRL-7250) -0.682% | outcome (HEK293) | outcome (HaCat [1]) | outcome (KB-3-1) | outcome (NIH3T3 [2]) | outcome (HACAT [3]) inactive [at 17.4 µM] | Potency (HEK293T) | outcome (NIH3T3 [4]) inactive [at 17.4 µM] | Potency (C33A) | Potency (CAOV3) | Potency (CASKI) | Potency (Es-2) | Potency (HeLa)

CC(C)C1=CC2=CCC3[C@](C)(CCC[C@@]3(C)C(=O)O)C2CC1O (some centres not stated)
inactive: max response (CRL-7250) -2.15% | outcome (HEK293) | outcome (HaCat [1]) | outcome (KB-3-1) | outcome (NIH3T3 [2]) | outcome (HACAT [3]) | Potency (HEK293T) | outcome (NIH3T3 [4]) | Potency (C33A) | Potency (CAOV3) | Potency (CASKI) | Potency (Es-2) | Potency (HeLa)

COc1cc([C@H]2OC[C@@H]3[C@@H](c4ccc(O[C@@H]5O[C@H](CO)[C@@H](O)[C@H](O)[C@H]5O)c(OC)c4)OC[C@]23O)ccc1O
inactive: max response (CRL-7250) -6.95% | outcome (HEK293) | outcome (HaCat [1]) | max response (KB-3-1) 3.2% | outcome (NIH3T3 [2]) | outcome (HACAT [3]) inactive [at 17.4 µM] | Potency (HEK293T) | outcome (NIH3T3 [4]) inactive [at 17.4 µM] | Potency (C33A) | Potency (CAOV3) | Potency (CASKI) | Potency (Es-2) | Potency (HeLa)

C=C1CCC2(OC1)OC1CC3C4CC=C5CC(O)CC(O[C@@H]6OC[C@@H](O)[C@H](O)[C@H]6O)C5(C)C4CCC3(C)C1(O)C2C (some centres not stated)
inactive: outcome (CRL-7250) | outcome (HEK293) | outcome (HaCat [1]) | max response (KB-3-1) -0.359% | outcome (NIH3T3 [2]) | outcome (HACAT [3]) inactive [at 17.4 µM] | Potency (HEK293T) | outcome (NIH3T3 [4]) inactive [at 17.4 µM] | Potency (C33A) | Potency (CAOV3) | Potency (CASKI) | Potency (Es-2) | Potency (HeLa)

O=S(=O)(NC1CCNCC1)c1cc(S(=O)(=O)c2ccccc2)ccc1C(F)(F)F
inactive: max response (CRL-7250) 1.06% | outcome (HEK293) | outcome (HaCat [1]) | max response (KB-3-1) 3.12% | outcome (NIH3T3 [2]) | outcome (HACAT [3]) | Potency (HEK293T) | outcome (NIH3T3 [4]) | Potency (C33A) | Potency (CAOV3) | Potency (CASKI) | Potency (Es-2) | Potency (HeLa)

CC1CCC2C(C)(C)CC(C)(CO)C2(O)C1C(=O)O (configuration not stated)
inactive: max response (CRL-7250) 0.69% | outcome (HEK293) | outcome (HaCat [1]) | max response (KB-3-1) 9.23% | outcome (NIH3T3 [2]) | outcome (HACAT [3]) | Potency (HEK293T) | outcome (NIH3T3 [4]) | Potency (C33A) | Potency (CAOV3) | Potency (CASKI) | Potency (Es-2) | Potency (HeLa)

COc1cc(C[C@H]2COC(=O)[C@@H]2Cc2ccc(O)c(OC)c2)ccc1O
inactive: outcome (CRL-7250) | outcome (HEK293) | outcome (HaCat [1]) | max response (KB-3-1) -4.79% | outcome (NIH3T3 [2]) | outcome (HACAT [3]) | Potency (HEK293T) | outcome (NIH3T3 [4]) | Potency (C33A) | Potency (CAOV3) | Potency (CASKI) | Potency (Es-2) | Potency (HeLa)

COc1cc(NC(=O)c2ccccn2)ccc1Cl
inactive: max response (CRL-7250) 4.88% | outcome (HEK293) | outcome (HaCat [1]) | max response (KB-3-1) -6.58% | outcome (NIH3T3 [2]) | outcome (HACAT [3]) | Potency (HEK293T) | outcome (NIH3T3 [4]) | Potency (C33A) | Potency (CAOV3) | Potency (CASKI) | Potency (Es-2) | Potency (HeLa)

CC1OC(OC2C(O)C(C(=O)O)OC(OC3CCC4(C)C(CCC5(C)C4C=CC4=C6CC(C)(C)CC(O)C6(C)CCC45C)C3(C)C)C2OC2OCC(O)C(O)C2O)C(O)C(O)C1O (configuration not stated)
inactive: max response (CRL-7250) -1.54% | outcome (HEK293) | outcome (HaCat [1]) | max response (KB-3-1) 1.62% | outcome (NIH3T3 [2]) | outcome (HACAT [3]) inactive [at 9.27 µM] | outcome (HEK293T) inactive [at 9.27 µM] | outcome (NIH3T3 [4]) inactive [at 9.27 µM] | activity change, negative = cytotoxicity (C33A) 25.5% [at 11.6 µM] | activity change, negative = cytotoxicity (CAOV3) 25.6% [at 11.6 µM] | activity change, negative = cytotoxicity (CASKI) 17.4% [at 11.6 µM] | activity change, negative = cytotoxicity (Es-2) -1.97% [at 11.6 µM] | activity change, negative = cytotoxicity (HeLa) -2.13% [at 11.6 µM]

CO[C@@H](Cc1ccc(OCCc2nc(-c3ccccc3)oc2C)c2ccsc12)C(=O)O
inactive: outcome (CRL-7250) | outcome (HEK293) | outcome (HaCat [1]) | max response (KB-3-1) -3.49% | outcome (NIH3T3 [2]) | outcome (HACAT [3]) | Potency (HEK293T) | outcome (NIH3T3 [4]) | Potency (C33A) | Potency (CAOV3) | Potency (CASKI) | Potency (Es-2) | Potency (HeLa)

CC(=O)c1c(C)cc(O)cc1O[C@@H]1O[C@H](CO)[C@@H](O)[C@H](O)[C@H]1O
inactive: max response (CRL-7250) -5.78% | outcome (HEK293) | outcome (HaCat [1]) | outcome (KB-3-1) | outcome (NIH3T3 [2]) | outcome (HACAT [3]) | Potency (HEK293T) | outcome (NIH3T3 [4]) | Potency (C33A) | Potency (CAOV3) | Potency (CASKI) | Potency (Es-2) | Potency (HeLa)

O=C(O)CCc1cccc(O[C@@H]2O[C@H](CO)[C@@H](O)[C@H](O)[C@H]2O)c1O
inactive: outcome (CRL-7250) | outcome (HEK293) | outcome (HaCat [1]) | outcome (KB-3-1) | outcome (NIH3T3 [2]) | outcome (HACAT [3]) | Potency (HEK293T) | outcome (NIH3T3 [4]) | Potency (C33A) | Potency (CAOV3) | Potency (CASKI) | Potency (Es-2) | Potency (HeLa)

O=C(O[C@H]1[C@@H]2C=CO[C@@H](O[C@@H]3O[C@H](CO)[C@@H](O)[C@H](O)[C@H]3O)[C@@H]2[C@@]2(CO)O[C@@H]12)c1ccc(O)cc1
inactive: max response (CRL-7250) 1.96% | outcome (HEK293) | outcome (HaCat [1]) | max response (KB-3-1) 3.57% | outcome (NIH3T3 [2]) | outcome (HACAT [3]) inactive [at 17.4 µM] | Potency (HEK293T) | outcome (NIH3T3 [4]) inactive [at 17.4 µM] | Potency (C33A) | Potency (CAOV3) | Potency (CASKI) | Potency (Es-2) | Potency (HeLa)

CC(=O)OC[C@@]12[C@H](O)C[C@@H](C)[C@]3(C[C@@H](c4ccoc4)OC3=O)[C@H]1C[C@H](O)C[C@]21CO1
inactive: outcome (CRL-7250) | outcome (HEK293) | outcome (HaCat [1]) | outcome (KB-3-1) | outcome (NIH3T3 [2]) | outcome (HACAT [3]) inactive [at 17.4 µM] | Potency (HEK293T) | outcome (NIH3T3 [4]) inactive [at 17.4 µM] | Potency (C33A) | Potency (CAOV3) | Potency (CASKI) | Potency (Es-2) | Potency (HeLa)
